What is called inhibition is the relative decrease from the control value, in per cent.

Molecules are shown by their SMILES.

Experimental findings from ChEMBL document CHEMBL3433997, “St. Jude Leishmania screening dataset” (2016) are described below.

Assay type in all cases: functional
Experiment [1] has as its target Solute carrier family 2, facilitated glucose transporter member 1 (Homo sapiens) (UniProt P11166). Nature of the experiment: ST_JUDE_LEISH: Cytotoxicity at 2uM final concentration against transgenic Leishmania Mexicana promastigotes LmGLUT1 that are glucose transport deficient and complemented with the human glucose transporter GLUT1. Activity is measured by DNA content using SYBR green in vitro.

In experiment [2] the target is Hexose transporter 1 (Plasmodium falciparum) (UniProt O97467). Description: ST_JUDE_LEISH: Cytotoxicity at 2uM final concentration against transgenic Leishmania Mexicana promastigotes LmPfHT that are glucose transport deficient and complemented with the Plasmodium falciparum hexose transporter. Activity is measured by DNA content using SYBR green in vitro.
For experiment [3], the target named is Glucose transporter (Leishmania mexicana) (UniProt O61059). Nature of the experiment: ST_JUDE_LEISH: Cytotoxicity at 2uM final concentration against transgenic Leishmania Mexicana promastigotes LmGT2 that are glucose transport deficient and complemented with the L. Mexicana glucose transporter 2. Activity is measured by DNA content using SYBR green in vitro.

Solute carrier family 2, facilitated glucose transporter member 1 (Homo sapiens), sequence (P11166 whole entry): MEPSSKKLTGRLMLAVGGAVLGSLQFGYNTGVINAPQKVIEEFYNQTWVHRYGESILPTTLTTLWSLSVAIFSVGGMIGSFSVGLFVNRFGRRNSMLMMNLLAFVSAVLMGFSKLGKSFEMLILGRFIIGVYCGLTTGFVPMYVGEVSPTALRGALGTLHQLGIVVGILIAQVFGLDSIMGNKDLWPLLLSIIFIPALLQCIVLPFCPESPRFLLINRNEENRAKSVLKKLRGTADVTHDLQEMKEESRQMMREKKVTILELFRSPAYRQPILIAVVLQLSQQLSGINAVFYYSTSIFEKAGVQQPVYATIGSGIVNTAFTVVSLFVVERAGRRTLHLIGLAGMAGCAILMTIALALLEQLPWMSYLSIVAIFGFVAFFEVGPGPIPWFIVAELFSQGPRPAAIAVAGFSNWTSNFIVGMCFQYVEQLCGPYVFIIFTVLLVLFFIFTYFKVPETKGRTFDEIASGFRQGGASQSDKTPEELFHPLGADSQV

For `Cc1nc(C)c(-c2ccc(Oc3ccc(Cl)cc3)c(Cl)c2)c(O)c1Br`, the inhibition in experiment [1] turned out to be 2.21%; in experiment [2] it was 3.03%; in experiment [3], 1.91%.

With `COc1ccccc1C1CCN(C2CCC(NC(=O)c3cc4ccccc4[nH]3)CC2)CC1` (stereo not drawn), the inhibition in experiment [1] was -0.02%; in experiment [2] it was -0.24%; in experiment [3] it was 2.29%.

Turning to `COc1cc(Nc2nccc(N3CCC(NC(=O)c4cc5ccccc5s4)C3)n2)cc(OC)c1OC` (stereo not drawn), the inhibition in experiment [1] was 0.5%; in experiment [2], 0.56%; in experiment [3] it was -0.45%.

As for `C=CCOC(=O)N1CCC(CNCc2cccc(-c3ccc(-c4nc5cccc(C)c5[nH]4)s3)c2)C1` (stereo not drawn), the inhibition in experiment [1] is -0.28%; in experiment [2] it was -0.37%; in experiment [3] it was -0.89%.

Take `COc1ccc(C(=O)N2CCC(C(=O)NC(C)c3ccc(-n4ccnc4)cc3)CC2)c2ccccc12` (stereo not drawn): the inhibition in experiment [1] is -1.06%; in experiment [2], -0.1%; in experiment [3] it was -0.59%.

Consider `N=c1c(C(=O)NCc2ccccc2)cc2c(=O)n3ccccc3nc2n1CCc1ccccc1`, for which the inhibition in experiment [1] came out at 3.5%; in experiment [2], 4.07%; in experiment [3], 2.34%.

In the case of `N#Cc1cccc(/C=C/C(=O)NC2CCC(CCN3CCc4ccc(-c5cnccn5)cc4CC3)CC2)c1` (stereo not drawn), the inhibition came out at 7.94% in experiment [1], 7.48% in experiment [2] and 7.56% in experiment [3].

Turning to `CNCCCNc1ccnc2cc(Cl)ccc12`, the inhibition in experiment [1] is 3.07%; in experiment [2], 4.53%; in experiment [3], 5.03%.

On to `COc1ccc(CNCc2cccc(-c3cccc(-c4nc5cccc(C)c5[nH]4)c3)c2)cc1`, for which the results for the inhibition in experiment [1], in experiment [2] and in experiment [3] were 9.14%, 8.38% and 7.72%, respectively.

Take `O=C(/C=C/c1ccc(Cl)c(Cl)c1)NCCCCCN1CCC(NC(=O)Nc2cccc(Cl)c2F)CC1`: the inhibition in experiment [1] is -0.8%; in experiment [2], -0.65%; in experiment [3], -9.82%.

As for `Cc1cccc2nc(-c3cccc(-c4ccc(NC(=O)C(C)CN(C)C)cc4)c3)[nH]c12` (stereo not drawn), the inhibition in experiment [1] was -2.74%; in experiment [2] it was 0.04%; in experiment [3], -1.14%.

For the compound `Cc1cc(F)ccc1-c1nc(NCC(O)CNCCc2ccccc2)nc2c1ccc(=O)n2-c1c(F)cccc1F` (stereo not drawn), the inhibition turned out to be 5.26% in experiment [1], 4.59% in experiment [2] and 6.47% in experiment [3].

As for `CC(C)(C)c1ccc(-c2nc3c(ccc4nc(N)nc(N)c43)[nH]2)cc1`, the inhibition is -1% in experiment [1], -1.54% in experiment [2] and -2.76% in experiment [3].

On to `CS(=O)(=O)c1ccc(CCNCc2ccc(-c3ccc(CN(C(=O)C4CC(=O)c5ccccc54)C4Cc5ccccc5C4)cc3)nc2)cc1` (stereo not drawn), for which the values for the inhibition in experiment [1], in experiment [2] and in experiment [3] were 1.52%, -0.58% and -0.89%, respectively.

In the case of `CCCNCc1ccc(-c2ccc(CN(C(=O)c3nn(-c4ccccc4)nc3C)C3CCOCC3)cc2)nc1`, the inhibition in experiment [1] is -0.49%; in experiment [2] it was -0.28%; in experiment [3], -1.66%.

In the case of `CC(=O)Nc1ccc(C(=O)Nc2ccc(-c3csc(-c4nc5ccccc5[nH]4)c3)cc2)cn1`, the inhibition in experiment [1] was determined as 1.44%; in experiment [2] it was 1.57%; in experiment [3], 0.75%.

Consider `COc1ccc(CNCc2ccc(F)cc2)cc1-c1ccc(S(=O)(=O)NCCN2CCCC2)c(C)c1`, for which the inhibition in experiment [1] is 2.82%; in experiment [2], 3.53%; in experiment [3] it was -2.85%.

For the compound `CC(C)c1nc(N2CCN(C(=S)NCc3ccccc3)CC2)c(C#N)c2c1COC(C)(C)C2`, the inhibition in experiment [1] is -0.1%; in experiment [2], 0.47%; in experiment [3], 0.22%.

For `COc1ccc(-c2cc(C(=O)N[C@@H](Cc3ccccc3)C(=O)NCCN3CCCCC3)ccc2O)cc1`, the inhibition in experiment [1] amounted to 5.18%; in experiment [2], 2.26%; in experiment [3], 4.04%.

Regarding `O=C(Cc1cn(-c2ccccc2)nc1-c1ccc(Cl)cc1)Nc1nccs1`, the inhibition in experiment [1] was 7.92%; in experiment [2], 8.35%; in experiment [3], 7.98%.

With `COc1ccc(S(=O)(=O)N2CCC(NS(=O)(=O)c3ccc(F)cc3)CC2)cc1`, the inhibition in experiment [1] was 3.51%; in experiment [2], 2.07%; in experiment [3], 3.69%.

Take `CS(=O)(=O)Cc1ccc(Nc2nccc(N3CCCc4cc(NC(=O)Nc5cccc(C(F)(F)F)c5)ccc43)n2)cc1`: the inhibition in experiment [1] is 9.54%; in experiment [2], 15.9%; in experiment [3] it was 2.08%.

Take `CC(C)Nc1cc(C(=O)N[C@@H](Cc2ccccc2)[C@H](O)CNC2CCCCC2)cc(N2CCCCS2(=O)=O)c1`: the inhibition was 0.23% in experiment [1], 3.37% in experiment [2] and 7.2% in experiment [3].

With `COc1ccc2nccc(N(C)CC3(O)CCN(CCc4ccc5c(c4)NC(=O)CS5)CC3)c2n1`, the inhibition stood at 6.99% in experiment [1], 6.89% in experiment [2] and 6.32% in experiment [3].

For the compound `O=C(/C=C/c1ccc([N+](=O)[O-])cc1)N1CCC(NS(=O)(=O)c2cccc(C(F)(F)F)c2)CC1`, the values for the inhibition in experiment [1], in experiment [2] and in experiment [3] were 3.4%, 3% and 0.97%, respectively.

`Oc1ccc(Nc2ccnc3cc(Cl)ccc23)cc1`: the inhibition turned out to be 3.83% in experiment [1], 4.67% in experiment [2] and 4.27% in experiment [3].

With `O=C(Nc1ccc(Cl)c(Cl)c1)Nc1ccc(F)c([N+](=O)[O-])c1`, the inhibition in experiment [1] was -2.06%; in experiment [2], 0.4%; in experiment [3], -2.36%.

With `CCN(CC)CCN(Cc1ccc(-c2ccc(C(F)(F)F)cc2)cc1)C(=O)Cn1c(/C=C/c2ccco2)nc(=O)c2ccccc21`, the figures for the inhibition in experiment [1], in experiment [2] and in experiment [3] were -0.7%, -0.97% and -1.26%, respectively.

Regarding `CC(C)NCc1ccc(-c2ccc(CN3CCCC(c4ccccc4)C3)cc2)c(C(=O)NCC2CCCCC2)c1` (stereo not drawn), the inhibition is -0.28% in experiment [1], -0.36% in experiment [2] and -6.06% in experiment [3].

On to `CCCCCC(C)C(C)c1cc(O)c2c(c1)OC(C)(C)CC2=Cc1ccncc1` (stereo not drawn), for which the figures for the inhibition in experiment [1], in experiment [2] and in experiment [3] were 12.6%, 11.5% and 10.7%, respectively.

For the compound `N#Cc1ccc(-c2cnc3ccc(NCCc4cccnc4)nn23)cc1`, the figures for the inhibition in experiment [1], in experiment [2] and in experiment [3] were -0.81%, -0.84% and 0.25%, respectively.
